aSyn yeast inh: alpha-synuclein toxicity inhibition in yeast; Yeast expressing alpha-synuclein, growth rescue, BacTiter-Glo, 24 h; actives 0.14% (n = 370,000); AID 652106; Potency, µM (doses to about 46.1 µM), inactives show at the highest dose growth rescue (activation), usual class: activators; further: % of control where 0% means no effect; nearly all actives have a fitted effect of over 65% in size
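Rescue of yeast growth: cells expressing toxic alpha-synuclein, induced in galactose at OD600 0.02, incubated with compound 24 h at 30 C. ATP luminescence quantified growth; inhibitors of toxicity appear as activators.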
FUS yeast rescue: FUS proteinopathy suppression in yeast. S. cerevisiae FUS-expressing, growth rescue, OD600, 24 h. Potency, µM (series often up to 76.6 µM), usual class: activators. actives 0.24% (n = 390,000). AID 1347120;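 further: plate controls were DMSO vehicle for no effect and reference control for full effect; nearly all actives have a fitted effect of over 55% in size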
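Steps: raffinose overnight preculture; dilution to OD 0.005 in 2% galactose minimal medium; compound addition (concentration series); 24hr at 30C, 99% humidity; absorbance read at 600 nm.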
Mito fusion act: inhibitors of mitochondrial division or activators of mitochondrial fusion | S. cerevisiae fusion-defective mutant growth rescue, CellTiterGlo 48 h | Potency, µM (series often up to 46.1 µM), without a hit: top-dose growth rescue (activation), actives largely listed as activators | actives 0.23% (n = 320,000) | AID 485298; further: % of control where 0% means no effect; nearly all actives have a fitted effect of over 45% in size
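Read-out: ATP-based luminescence (CellTiterGlo, 10 min ambient) reporting growth of fusion-defective ts yeast after 48 hours at 37C on glycerol/ethanol YPEG medium in the presence of compound.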
TDP-43 yeast inh: TDP-43 toxicity inhibition in yeast; TDP-43 expressing yeast growth rescue, BacTiter-Glo, 24 h; Potency, µM (doses to about 46.1 µM), inactives show at the highest dose growth rescue (activation), hits mostly activators; actives 1.8% (n = 410,000); AID 652104; further: % of control where 0% means no effect; nearly all actives have a fitted effect of over 50% in size
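Readout is BacTiter-Glo luminescence of cell growth, so inhibitors register as activators. TDP-43-expressing yeast at OD600=0.02 in galactose medium, after raffinose pregrowth to mid-log, were incubated with compound for 24 hr at 30 deg C.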
Abeta rescue: restores growth of yeast expressing A-beta42 peptide; yeast expressing A-beta42, growth rescue, OD600, 48 h; response scale: 0% DMSO, 100% iron-clioquinol control; Potency, µM (doses to about 46.1 µM), hits mostly activators; actives 0.063% (n = 410,000); AID 1347071; further: nearly all actives have a fitted effect of over 55% in size
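Yeast growth medium received pinned compounds, then yeast cells expressing toxic A-beta were added; plates incubated at 30 C for 48 hr. Growth read as absorbance at 600 nm, normalized to DMSO and equimolar FeCl3 plus clioquinol controls.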
The depositor's hits bear a star; i = inactive; ? = inconclusive; nt = not tested or not shown; ! = a repeat was not active. Rows were chosen to be rich in hits. Some 2.2% of all compounds tested hit in one or more screens of this group. The call rests on the fitted dose curve; in most records, active means well fitted curve in the direction sought with a large enough effect; inconclusive means small, poorly fitted or top-dose-only effect, or another doubt; inactive means no such curve, though single readings can be large; an effect the other way counts as inactive or inconclusive. Potency means the concentration at half of the fitted maximal effect.

SMILES	aSyn yeast inh	FUS yeast rescue	Mito fusion act	TDP-43 yeast inh	Abeta rescue
O=C(NCC(c1cccnc1)N1CCc2ccccc21)C(=O)Nc1ccccc1F (stereo not given)	nt	i	nt	17%	i
CC(C)CN=C(NS(=O)(=O)c1ccccc1)C(Cl)(Cl)Cl	15%	?	?	11µM*	i
COc1ccc2nc(-c3ccccc3)cc(C(=O)OCC(=O)N3CCCCC3)c2c1	17%	?	?	?	i
COc1ccc(-c2nc3c(C)cc(Br)cn3c2Cc2cccc(F)c2)cc1OC	7%	?	nt	16µM*	i
Cc1cccc(NC(=O)CCn2nc(-c3ccccc3)c3ccccc3c2=O)c1	nt	?	3%	20µM*	i
COc1ccc(F)cc1-c1cc(C(=O)Nc2ccc(C)c(NS(C)(=O)=O)c2)[nH]n1	-6%	i	nt	0%	i
CS(=O)(=O)Nc1ccc([N+](=O)[O-])cc1Oc1ccccc1	-21%	i	23µM*!	24%	i
CCN(CC)S(=O)(=O)c1cc(NC(=O)CNc2cccc(S(=O)(=O)N3CCOCC3)c2)ccc1C	1%	i	-3%	-13%	i
Cc1ccc2nc(N(Cc3cccnc3)C(=O)COc3ccccc3)sc2c1	nt	i	nt	0%	i
COc1ccc(Cn2nc3n(c2=O)-c2ccccc2OC3)cc1	nt	i	nt	14µM*	i
CCOC(=O)c1ccccc1NC1c2ccccc2C(=O)N1C1CCN(C(=O)OCC)CC1 (stereo not given)	-1%	i	35µM*	20%	i
Cc1ccc(C)c(NC(=O)c2cnc(N3CCCC3)nc2C)c1	nt	i	nt	14µM*	i
Cc1cc(Cl)n2c(nc3ccccc32)c1C#N	-71%	i	-2%	3.2µM*	i
Nc1ccc2oc(CCc3ccccc3)nc2c1	-1%	i	12%	18µM*	i
Clc1cccc(Cl)c1/C=C/c1ccn[nH]1	-4%	i	28%	22µM*	i
Cc1ccc(NC(=O)CN2C(=O)NC3(CCc4ccccc43)C2=O)cc1S(=O)(=O)N1CCCCC1 (stereo not given)	0%	?	-6%	26%	i
Cc1nc(-c2cccc(NC(=O)Nc3ccc([N+](=O)[O-])cc3)c2)no1	-9%	i	nt	7%	i
Cc1occc1C(=O)Nc1cccc(Cl)c1Cl	-6%	i	-2%	11µM*	i
COc1ccc(C(=O)NCCc2sc(-c3cccc(F)c3)nc2C)cc1	nt	?	nt	22µM*	i
CC(C)(C)SCCNC(=O)CN(c1ccc(F)c(Cl)c1)S(C)(=O)=O	9%	i	2%	-7%	i
CCN1CCSc2ccc(C(=O)NCc3ccccc3C)cc21	1%	i	-4%	35µM*	i
COc1ccc([C@H]2CC(=O)C=C(c3cc(C)ccc3F)C2)cc1	?	?	?	20µM*	?
COc1ccccc1Nc1nc(N)nc(CSC(=S)N2CC(C)CC(C)C2)n1 (stereo not given)	0%	i	?	25µM*	i
COc1ccc(OCC(=O)NCc2ccc3c(c2)CCN3C(=O)c2ccccc2)cc1	nt	i	nt	25µM*	i
CC(O)(c1ccccc1)c1nc(-c2ccccc2)cs1 (stereo not given)	4%	i	nt	14µM*	?
SMILES	aSyn yeast inh	FUS yeast rescue	Mito fusion act	TDP-43 yeast inh	Abeta rescue
CCOC(=O)[C@]12CCCCC/C=C\1N(CCc1ccc(Cl)cc1)C(=O)[C@H]2CC(=O)N1CCSCC1	nt	i	nt	nt	nt
CSc1ccccc1OCc1cc(C(=O)NCc2cnc(C)cn2)no1	10%	i	0%	11µM*	i
COc1cccc(C(C)(O)c2nc(-c3ccc(F)c(Cl)c3)cs2)c1 (stereo not given)	-22%	i	nt	-61%	i
N=C(N)SCCc1ccc(CCSC(=N)N)cc1	?	nt	21µM*	nt	nt
O=C(Nc1ccncc1)C1CC(=O)N(Cc2ccccc2)C1 (stereo not given)	2%	i	nt	?	i
Cc1nn(-c2ccccc2)c2c1N(CCCC(=O)NCc1ccc(Cl)cc1)C(=O)CS2	nt	?	nt	20µM*	i
CN1C(=O)c2cc(NC(=O)Nc3ccccc3)ccc2OC[C@H]2O[C@@H](CC(=O)NCC(F)(F)F)CC[C@@H]21	nt	i	nt	nt	nt
Clc1ccccc1-c1ccc2ncnc(NCc3ccc4c(c3)OCO4)c2c1	nt	i	?	nt	i
CC(C)CC1Nc2ncnc(N3CCCCC3)c2N(Cc2ccc(Br)cc2)C1=O (stereo not given)	14%	i	22µM*	?	?
Nc1c(S(=O)(=O)c2ccccc2)nnn1-c1ccccc1	7%	i	1%	-3%	i
O=C(OCCOc1cccc(Cl)c1)c1ccc2ncsc2c1	1%	i	-3%	14µM*	i
CCOC(=O)c1c(N)sc(C(N)=O)c1C	2%	i	7%	13%	i
Cc1cc(NC(=O)c2cc(-c3ccc(OC(C)C)cc3)nc3ccccc23)no1	-7%	i	-3%	-4%	i
CC(C)CNc1ncnc2oc(-c3ccco3)c(-c3ccco3)c12	8%	nt	nt	nt	nt
CC(C)Cc1nc(N2CCN(C(=O)c3ccco3)CC2)c(C#N)c2c1CCCC2	-12%	?	-25%	?	i
CCCOc1ccc(F)cc1-c1cc(C(=O)Nc2ccc(OC)c(OC)c2)[nH]n1	1%	?	nt	?	i
CCN(CC)C(=O)c1sc2c(c1C)c(=O)n(-c1ccc(Cl)c(Cl)c1)c(=O)n2CC(=O)Nc1cccc(OC)c1	nt	i	nt	16%	i
COc1ccc(S(=O)(=O)NCc2cccn2Cc2cccc(C)c2)cc1OC	nt	i	nt	35µM*	i
COc1cccc(/C=C/c2ccnc3ccccc23)c1OC	-7%	nt	nt	nt	nt
N#Cc1ccccc1S(=O)(=O)N1CCN(C(=O)C2COc3ccccc3O2)CC1 (stereo not given)	0%	nt	5%	11%	i
CCOC(=O)/C(=N\Nc1cccc(Cl)c1)Sc1nnc(-c2ccc(OC)cc2)n1C	0%	nt	14%	32µM*	i
O=C(c1cc(=O)c2ccccc2o1)N1CCN(c2ccccc2F)CC1	6%	i	0%	14µM*	i
CCOC(=O)Cc1ccc(NS(=O)(=O)c2ccc(SC)cc2)cc1	6%	i	13%	2%	i
O=C1c2cc3c(cc2CCC1c1ccc2c(c1)OCO2)OCO3 (stereo not given)	-4%	i	nt	16µM*	i
O=C(O)CN1C(=O)CSC1=S	13%	i	9%	3%	i
CCN(Cc1ccccc1)C(=O)Cn1c(=O)n(-c2ccc(Cl)cc2)c(=O)c2c(C)c(C)sc21	nt	i	nt	-10%	i
